Among all 410,000 compounds or so, about 18,000 (4.4%) were called active. About 7% were inconclusive and are not listed. Cut-off read from the data, not from the text of the source: active = activity change below about -60%; inconclusive = no clear call, values can overlap the other calls; inactive = above about -39%. For the sample, actives were picked, then their nearest neighbours and some compounds at random.
Test: qHTS Assay for inhibitors of the human cytomegalovirus (HCMV)
Details: HFF cells, HCMV-luciferase reporter, 72 h; at 57.5 µM; active compounds read low
From the text: NCGC Assay Overview: Infection with human cytomegalovirus (HCMV) continues to pose significant threats for pregnant women and immunocompromised hosts. HCMV causes serious morbidity and mortality in transplant recipients, and congenital HCMV is the leading infectious cause of mental retardation and deafness in children. In the 1990s, the annual costs associated with the disease burden of congenital CMV were estimated at around $2 billion. A HCMV vaccine is not available yet and HCMV therapies result in intolerable side effects and emergence of drug resistant viruses. […] Towards this goal we have developed and characterized a luciferase HCMV reporter that was initially used in 96 well plates and then optimized to 1536-well plates for utilization in screening of the MLSMR collection, the NGCG diversity collection and the NCGC Pharmaceutical Collection of approved and investigational drugs.
NCGC Assay Protocol Summary:
This is a cell-based assay for HCMV inhibition in HFFs cells. The screening used 2 compound doses and the HCMV-luciferase at MOI of 1 PFU/cell. Cells were treated and infected with HCMV. At 72 h post infection cell lysates were collected and luciferase activity was determined using the Glomax-Multi + Detection System (Promega, Madison, WI). Data were normalized to the controls for basal activity (buffer only) and known HCMV inhibitors Salinmoycin.
1536-well assay protocol for the assay:
(1) Add 3 ul CMV/HFF cell culture. 1000 cells/well in DMEM nirmal media.
(2) Incubate 16 hr at 37C.
(3) Add 23 nl control compound, 10uM of Salinomycin.
(4) Add 23 nl compounds in DMSO solution.
(5) Add 3 ul CMV suspension. Final 1 puf/ul, Virus stock 2000pfu/ul
(6) Incubate 72 hrs at 37C.
(7) Add 4 ul OneGlo Luc Reagent.
(8) Incubate 5 min at room temperature.
% is set by controls: 0 for no effect and ±100 for the full control effect.

SMILES	activity change, negative = inhibition
COc1ccc(Br)cc1C1CC(=O)Nc2c1c(C)nn2-c1nc(C)cc(C)n1 (stereo not drawn)	-4.09% (inactive)
COc1cc(NC(=O)Cn2c(=O)n(Cc3ccco3)c(=O)c3oc4ccccc4c32)cc(OC)c1	-18.5% (inactive)
CC1=CC(C)(C)NC(=S)N1NC(=O)c1ccccc1Cl	38.2% (inactive)
Cc1ccc(-c2nn3c(=O)cc(CN4CCN(C(=O)Nc5cccc(C(F)(F)F)c5)CC4)nc3s2)cc1	10.5% (inactive)
CCCNC(=O)c1ccc(N2CCC3(CC2)CC(c2cccc(Br)c2)=NO3)c(NC(=O)c2ccco2)c1	-2.24% (inactive)
CCC(=O)Nc1cccc(NC(=O)CSc2nnc(-c3ccc(NS(C)(=O)=O)cc3)n2C)c1	-2.35% (inactive)
O=C(COC(=O)c1cc(S(=O)(=O)N2CCOCC2)ccc1F)NC1CC1	-20.2% (inactive)
Cc1cc2nnc(SCC(=O)N3CCN(c4ccccc4)CC3)n2c(N)n1	2.88% (inactive)
CCOCCCNC(=O)c1ccc2nc(CCc3ccccc3)oc2c1	18.3% (inactive)
O=C(COC(=O)CNC(=O)C1CCCCC1)NCc1ccccc1	69.4% (inactive)
COc1ccc(OC)c(NC(=O)C2CCCN(S(=O)(=O)c3ccc4c(c3)CCCC(=O)N4)C2)c1 (stereo not drawn)	5.92% (inactive)
Cc1ccc(-n2nc(C)c3c(C)cc(=O)n(CC(=O)Nc4ccc(C(C)C)cc4)c32)cc1	11% (inactive)
O=c1c2ccccc2nc(/C=C/c2ccc(F)cc2)n1-c1ccccc1O	-99.8% (active)
Cn1cnc(C(F)(F)F)c1-c1ccc([N+](=O)[O-])cc1	-9.95% (inactive)
COc1ccc(C)cc1N(CC(=O)N1CCC(C)CC1)S(=O)(=O)c1ccc(C)cc1	-13.7% (inactive)
COc1ccc(S(=O)(=O)NCC(c2ccc(N(C)C)cc2)N2CCCC2)cc1 (stereo not drawn)	-4.35% (inactive)
Cc1ccc(-n2c(SCC(=O)Nc3ncc(Cl)cc3Cl)nc3ccccc32)cc1	-98.7% (active)
CCC(C)Nc1oc(-c2ccc(COc3ccc(Cl)cc3)o2)nc1C#N (stereo not drawn)	-28.6% (inactive)
O=C1OC(C(=O)Nc2cccc(Br)c2)Cc2ccccc21 (stereo not drawn)	7.91% (inactive)
Cc1ccc(-c2nnc(SCc3ccccc3C)o2)cc1	82.8% (inactive)
Cc1ccc(CCNC(=O)CN2C(=O)CSc3ccc(S(=O)(=O)N4CCOCC4)cc32)cc1	-26.9% (inactive)
COc1cccc(-n2cc(C(=O)NCc3cccc(Cl)c3)c3ccccc3c2=O)c1	-23.6% (inactive)

SMILES	activity change, negative = inhibition
CC1CN(C(=S)Nc2ccc(S(N)(=O)=O)cc2)CC(C)O1 (stereo not drawn)	70.7% (inactive)
Cc1cc(C)c(C)c(S(=O)(=O)Nc2cccnc2)c1C	-18.7% (inactive)
COc1cccc(C(=O)Nc2ccc(-c3cc(C(F)(F)F)nn3-c3ccccc3)cc2)c1	-87.7% (active)
Cc1c(NC(=O)Cc2ccccc2)cccc1-c1nc2cccnc2s1	-66.4% (active)
CCCCOCCCNC(=O)C[C@@H]1C[C@@]2(C(=O)OCC)CCCC=C2N(CCC2=CCCCC2)C1=O	22.8% (inactive)
CCOC(=O)/C=C/C(=O)OCC(=O)NC(c1ccccc1)c1ccccc1	-66.5% (active)
CSc1ccc(CNCCN2CCOCC2)cc1	0% (inactive)
Cc1ccc(-c2nc3cccc(C)n3c2Nc2ccc3c(c2)OCCO3)cc1	76% (inactive)
CCC(CC)C(=O)N1CCc2cc(OC)c(OC)cc2C1COc1ccc(F)cc1 (stereo not drawn)	-15.5% (inactive)
CC(C)(C)NC(=O)CSc1nc(-c2ccc(F)cc2)cc(C(F)(F)F)n1	-8.55% (inactive)
Cc1ccc(CN2COc3cc(C)c4c(oc(=O)c5ccccc54)c3C2)cc1	8.87% (inactive)
COc1ccc(NC(=O)C2CCN(c3ccc(Sc4ccc(C)cc4)nn3)CC2)c(OC)c1	11.3% (inactive)
CN(CC(=O)Nc1ccccc1Cl)C(=O)COc1cccc2c1OC(C)(C)C2	-11.1% (inactive)
O=C(COC(=O)CCc1c[nH]c2ccccc12)Nc1cccc(Cl)c1	-16% (inactive)
Cc1ccc(NC(=O)c2cn3c4c(ccc(Cl)c4c2=O)OC(C)C3)cc1C (stereo not drawn)	0.532% (inactive)
COc1ccc(N2CCN(C(=O)C3CCCN(C(=O)c4cc5sccc5n4C)C3)CC2)cc1 (stereo not drawn)	-14.9% (inactive)
CC(=O)c1ccc(NC(=O)c2nc3nc(C)cc(C(F)F)n3n2)cc1	19.3% (inactive)
CCNC(=S)Nc1ccc2c(c1)c(=O)n(C)n2Cc1ccc(Cl)cc1	-4.48% (inactive)
CCOc1ccc(C(CCc2ccccc2)NC(=O)c2ccc(OC)c(OC)c2)cc1OCC (stereo not drawn)	37% (inactive)
CC[C@@H](C)[C@H](NC(=O)CCc1c(C)c2cc3c4c(oc3c(C)c2oc1=O)CCCC4)C(=O)O	-33.8% (inactive)
Cc1ccccc1CNC(=O)CCc1cn(Cc2ccccc2C)c2ccccc12	-37.2% (inactive)
CC1CC(C)CN(C(=O)CSc2nnc(CSc3ncccn3)n2C)C1 (stereo not drawn)	-15.8% (inactive)

SMILES	activity change, negative = inhibition
CC(=O)c1ccc(N2CCN(C(=O)c3ccc4nc[nH]c4c3)CC2)cc1	-12% (inactive)
COc1ccc(Cn2c(=O)oc3ccccc32)cc1	6.27% (inactive)
O=C(C[C@H]1C/C=C\C[C@@H](NC(=O)OCC2c3ccccc3-c3ccccc32)C(=O)O[C@@H](c2ccccc2)CNC1=O)N[C@H](CO)Cc1ccccc1	-86.9% (active)
COc1ccc(Cn2c(=S)[nH]c3cc(C(=O)NCCCN4CCOCC4)ccc3c2=O)cc1	-65.2% (active)
CN1CCC(CN)(N2CCN(c3ccccc3)CC2)CC1	-78.1% (active)
CCc1nn(CC(=O)N2CCN(c3cccc(C(F)(F)F)c3)CC2)c(=O)c2cc3occc3n12	-6.95% (inactive)
CC(=O)N1CCCc2cc(S(=O)(=O)Nc3ccc(Cl)cc3F)ccc21	-24.4% (inactive)
O=C(CNC(=O)c1n[nH]c2ccccc12)Nc1cc(Cl)ccc1Cl	12.1% (inactive)
CCOC(=O)N1CCN(Cc2nc3c(c(=O)n(C)c(=O)n3C)n2Cc2ccccc2)CC1	-2.17% (inactive)
CCc1nc(C)cn1S(=O)(=O)c1cc([N+](=O)[O-])ccc1Cl	-98.5% (active)
CC(Sc1cccc[n+]1[O-])C(=O)Nc1cccc(S(=O)(=O)N2CCOCC2)c1 (stereo not drawn)	28.7% (inactive)
COc1ccc(Nc2cc(C)nc(-n3nc(C)cc3C)n2)cc1	-84.3% (active)
CC1=Nc2cc(C(=O)NCc3ccc(C)cc3)ccc2Sc2ccc(Cl)cc21	-34.6% (inactive)
C=CC[n+]1c(-c2ccc(C)cc2)csc1NNC(=O)Nc1ccccc1	-69.2% (active)
CCC(C)(C)c1ccc(Oc2ccc(NC(=O)COC(=O)C3=COCCO3)cc2)cc1	-70.9% (active)
O=C(CSc1cccc[n+]1[O-])c1ccc(-c2ccccc2)cc1	-97.9% (active)
COCCN(CCOC)S(=O)(=O)c1ccc(C(=O)Nc2nc3c(s2)CCc2ccccc2-3)cc1	-63.9% (active)
COc1ccccc1CNS(=O)(=O)c1ccc2c(c1)NC(=O)CS2	-16.2% (inactive)
CCc1cc(-c2nnn(CCC3COCCO3)c2CC)ccc1-c1cn(Cc2ccc3ccccc3c2)nn1 (stereo not drawn)	-80.6% (active)
CCOC(=O)c1c(C)[nH]c(C)c1S(=O)(=O)NCC(=O)NCc1cccc(C)c1	-20.2% (inactive)
COc1ccccc1NC1=NC(c2ccc(Cl)cc2)N=C(N)N1 (stereo not drawn)	-75.4% (active)
CCOC(=O)C1=NOC(Cn2cc(C(C)=O)c(=O)[nH]c2=O)C1 (stereo not drawn)	10% (inactive)

SMILES	activity change, negative = inhibition
Cc1ccc(NC(=O)Cc2ccc(NC(=O)N3CCCCc4ccccc43)cc2)cc1	2.61% (inactive)
CCOC(=O)C(C)Sc1nnc(CSc2nc3nc(C)cc(C)n3n2)o1 (stereo not drawn)	-27.1% (inactive)
Cc1ccc(C)c(N2CCN(C(=O)CCc3c(C)nc4c(c3C)c(=O)n(C)c(=O)n4C)CC2)c1	-21.4% (inactive)
Cc1ccsc1C(=O)NNC(=O)COc1ccc(Br)cc1	-16.1% (inactive)
Cc1cccc(C(=O)OC(C)C(=O)NC2CCCc3ccccc32)c1O (stereo not drawn)	-10.7% (inactive)
COCCNC(=O)c1ccc2c(c1)ncn2-c1ccc(C)c(Cl)c1	52.5% (inactive)
CC(=O)NC(c1ccccc1)c1nc(-c2ccccc2C)cs1 (stereo not drawn)	-25.4% (inactive)
O=C(/C=C/c1ccc([N+](=O)[O-])o1)NNC(=O)c1ccc(F)cc1	-99.5% (active)
CCN(c1ccc(Cl)cc1)S(=O)(=O)c1nnc(NC(=O)c2ccco2)s1	39.9% (inactive)
COC(=O)c1ccccc1NC(=O)Cn1c(=O)n(-c2cccc(C(F)(F)F)c2)c(=O)c2c(C)c(C)sc21	-21.9% (inactive)
CCOc1ccc(NC(=O)Cn2cc(C(=O)c3ccc(C)cc3)c(=O)c3cc4c(cc32)OCCO4)cc1	11.7% (inactive)
CC1(C(=O)O)CCN1C(=O)/C=C/c1ccccc1 (stereo not drawn)	-1.81% (inactive)
CC(=O)c1ccc(NC(=O)CCc2nc(-c3ccc(C)cc3)no2)cc1	2.06% (inactive)
CCS(=O)(=O)N1CCc2cc(C(=O)NCc3ccc(C)cc3)ccc21	-3.25% (inactive)
CC1=C(c2ccc(C)c(C)c2)S(=O)(=O)NC1=NCc1ccccc1Cl	-23% (inactive)
Cc1ccc(-n2nc(CO)c(C(=O)NCCc3ccccc3)n2)cc1	18.9% (inactive)
Cc1ncn2cc(-c3ccc(Cl)cc3Cl)[nH]c(=O)c12	-32.3% (inactive)
CCCn1c(NCc2ccc(N(CC)CC)cc2)nc2ccccc21	-5.55% (inactive)
c1ccc(C(=NNc2nc3ccccc3s2)c2ccccn2)cc1	-99.2% (active)
COc1ccc(-c2csc(-c3c(N)c(C(=O)c4ccc(OC)c(OC)c4)n4ccccc34)n2)cc1	9.65% (inactive)
COc1ccc(NC(=O)CSc2nc3ccccc3n2CC(=O)N2CCCCC2C)cc1 (stereo not drawn)	-20.6% (inactive)
Cc1cc([N+](=O)[O-])ccc1NC1CCCC1	-71.6% (active)
